Sampled rows, rich in hits. Any-hit rate of the full collection: about 1.2%.
KCNH2 3.1 inh = KCNH2 3.1 (human) potassium channel inhibition; U2OS KCNH2 3.1, thallium flux FluxOr; hits give low values; activity change, % (tested at about 1.8 µM); 0.95% of 340,000 active;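 active = maximum activity change below -70%; inconclusive = maximum activity change from -70% to -50%; inactive = maximum activity change above -50%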;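 also: thallium influx rate constant from kinetic fluorescence after stimulation buffer; % is scaled to controls: 0 for no effect and ±100 for the full control effect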
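Measured as rate of thallium-driven FluxOr signal in transduced U2OS cells carrying the 3.1 channel, read kinetically for 2 min upon stimulation; values are rate constants scaled to DMSO control wells.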
hERG WT inh = inhibitors of human wildtype KCNH2 potassium channel | Q12809 | U2OS, BacMam KCNH2, thallium flux FluxOr; hits give low values | activity change, % at 1.84 µM | 0.37% of 340,000 active;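 active = maximum activity change below -70%; inconclusive = maximum activity change between -70% and -50%; inactive = maximum activity change above -50%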; also: % is scaled to controls: 0 for no effect and ±100 for the full control effect
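U2OS cells were transduced with wild-type KCNH2 virus (2.03 x 10^8 / mL) for 4 h at room temperature, then cultured overnight at 37 C. Thallium flux was read with FluxOr dye. Rate constants were normalized to DMSO controls.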
mIDH1 inhibitor = inhibitors of human mutant IDH1 R132H | 0.093% of 390,000 active | IDH1-R132H enzyme, NADPH consumption, diaphorase/resazurin fluorescence | Potency, µM (series often up to 76.6 µM), without a hit: at the top dose activity change, negative = inhibition, actives largely listed as inhibitors | AID 602179; also: potency is read from the fitted curve at half-maximal effect; % is scaled to controls: 0 for no effect and ±100 for the full control effect; nearly all actives have a fitted effect of over 65% in size
Target sequence (O75874 whole entry R132H, stated change not applied): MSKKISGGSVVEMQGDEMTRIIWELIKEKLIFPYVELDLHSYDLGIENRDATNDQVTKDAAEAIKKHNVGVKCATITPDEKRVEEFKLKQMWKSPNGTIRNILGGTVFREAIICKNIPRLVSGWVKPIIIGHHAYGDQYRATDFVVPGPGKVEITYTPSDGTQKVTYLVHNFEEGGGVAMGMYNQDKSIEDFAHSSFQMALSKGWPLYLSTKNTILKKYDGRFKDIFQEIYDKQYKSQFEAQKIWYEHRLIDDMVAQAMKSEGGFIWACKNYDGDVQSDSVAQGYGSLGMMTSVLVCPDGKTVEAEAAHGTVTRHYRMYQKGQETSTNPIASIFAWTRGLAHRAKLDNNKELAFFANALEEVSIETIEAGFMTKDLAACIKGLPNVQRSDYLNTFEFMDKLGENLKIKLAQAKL
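IDH1-R132H (0.5 ug/mL dispensed) in pH 7.5 Tris buffer was preincubated 30 min with compound, then given a substrate mix of 0.016 mM NADPH and 2 mM alpha-KG for 80 min at room temperature; remaining NADPH was read by diaphorase/resazurin fluorescence.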
Apoferritin bind = binds horse apoferritin like a general anesthetic; Potency, µM (top dose mostly 77.5 µM), without a hit: at the highest dose activity change, negative = displacement, hits mostly inhibitors; 0.074% of 350,000 active; apoferritin/1-aminoanthracene competitive binding, fluorescence; P02791; also: potency is read from the fitted curve at half-maximal effect; % is scaled to controls: 0 for no effect and ±100 for the full control effect; nearly all actives have a fitted effect of over 20% in size
Target sequence (P02791 2-175 limits assumed): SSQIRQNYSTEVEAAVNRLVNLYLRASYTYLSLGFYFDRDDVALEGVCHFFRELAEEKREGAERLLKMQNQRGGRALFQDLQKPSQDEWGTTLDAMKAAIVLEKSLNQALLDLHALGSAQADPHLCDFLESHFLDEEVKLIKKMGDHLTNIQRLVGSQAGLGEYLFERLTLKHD
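Horse-spleen apoferritin (10 uM) was mixed with 50% saturated 1-aminoanthracene in PBS, exposed to compounds for 10 min at room temperature, and read for fluorescence (ex 380 nm, em 535 nm). Competitive displacement was fitted with a four-parameter Hill equation.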
S-ASM inh = human S-ASM enzyme inhibition; P17405; placental ASM, HMU-PC fluorogenic substrate, 60 min; Potency, µM (series often up to 57.5 µM), for the others: top-dose activity change, negative = inhibition, usual class: inhibitors; 0.006% of 340,000 active; also: potency is read from the fitted curve at half-maximal effect
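Fluorescence read-out (Ex 386 nm, Em 447 nm) after stopping the reaction at pH 10. Enzyme: ASM from human placenta; substrate HMU-PC0, 9 uM final; 60 min, 37 °C. Compound preincubation 10 min, ambient temperature.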
* marks the source's active call; other numbers are inactive results; i = inactive; ? = inconclusive; . = not tested or not shown; [ ] = another dose, or the depositor's remark. Unless noted, calls follow the shape of the dose curve; as a rule, active = well fitted inhibition curve with a large enough effect; inconclusive = small, poorly fitted or top-dose-only effect; inactive = no such curve, though single readings can be large or run the other way.

SMILES	KCNH2 3.1 inh	hERG WT inh	mIDH1 inhibitor	Apoferritin bind	S-ASM inh
C=CCOc1ccccc1CN1CCC(CO)(CCOc2ccccc2)CC1	-80*	?	5%	-19%	-1%
COc1ccc(CN(C(=O)CSc2nnc(-c3ccc(F)cc3)o2)c2ccc(F)cc2)cc1	0	17	2%	61%	-3%
O=C(Nc1cccc(NC(=O)c2cccnc2)c1)c1cccnc1	-6	2	-3%	-11%	3%
O=c1n(-c2ccccc2)c(=O)n2n1CC[C@H]1/C(=N\OC[C@@H](O)COCc3ccco3)[C@H]3O[C@@H]3[C@@H](O)[C@@H]12	.	.	.	1%[15.3 µM]	.
COc1cccc(Cn2c(C)c(CNCc3ccccc3Cl)c(C(=O)O)c2C)c1	.	.	4%	-15%	.
COc1ccccc1CN1CCN(C2CCN(C(=O)Nc3ccccc3)CC2)C(=O)C1=O	.	.	11%	30%	.
COc1ccc(N(C(=O)c2ccco2)C(C(=O)NC2CCCC2)c2ccncc2)cc1OC (centres undefined)	3	2	11%	3%	15%
Cc1ccc2c(c1C)NC(=O)C21N2CCCC2C(C(=O)c2ccc3ccccc3c2)C12C(=O)Nc1ccccc12 (centres undefined)	-86*	-5	2%	-2%	-3%
COCCn1c(SCC(=O)NCc2ccc3c(c2)OCO3)nnc1-c1c[nH]c2ccccc12	-215*	-149*	-8%	-13%	3%
CCc1cc2c(=O)n(Cc3ccco3)c(SCC(=O)N(C)C3CCS(=O)(=O)C3)nc2s1 (centres undefined)	-111*	-90*	-11%	-14%	-2%
COc1ccccc1CNC(=O)CSc1nc(=O)[nH]c2c1CCC2	.	.	-2%	-12%	.
COC(=O)c1[nH]c2cc(OC)ccc2c1NC(=O)CCN1CCN(c2cccc(C)c2C)CC1	-91*	6	-2%	-10%	0%
COc1cccc(CNC(=O)c2cc3c(=O)n(Cc4cccnc4)ccc3nc2C)c1	.	.	0%	-9%	.
CC1=C(C)/C(=N\OS(=O)(=O)c2ccccc2)C=CC1=O	-3	14	7%	28µM*	-4%
N=C1C(c2ccccc2)=C(O)CN1c1cccc(S(=O)(=O)Nc2cccc(C(F)(F)F)c2)c1	.	-31	4%	9%	-7%
O=C(NC1CCCC1)C(c1ccncc1)N(C(=O)c1ccco1)c1ccccc1 (centres undefined)	-4	-11	22%	-6%	1%
Cc1cc(C)cc(-n2ccn(Cc3ccc(F)cc3)c(=O)c2=O)c1	.	.	21%	2%	.
O=C(O)c1ccc2c(c1)C(=O)N(NC(=O)c1ccccc1)C2=O	-8	-230*	3%	-4%	10%
COc1ccc(-n2nc3c(c2NC(=O)c2c(F)cccc2Cl)CS(=O)C3)cc1 (centres undefined)	-78*	-4	0%	0%	2%
C=CCCCCCCCCc1nc(SCC(=O)O)n[nH]1	-8	3	-12%	-2%	7%
Nc1ccc(C23CC4CC(CC(C4)C2)C3)cc1	-2	1	1%	8.9µM*	7%
Cn1cc(CNCc2cnc3ccccn23)c(-c2ccc(Oc3ccccc3)cc2)n1	-207*	i	0%	-11%	-1%
CCc1nc2c(c(=O)c3ccccc3n2C)c(=O)n1C1CCCCCC1	5	-4	3%	-10%	-2%
O=C(Nc1ccnn1C1CCN(Cc2ccccc2)CC1)c1ccccc1Cl	-90*	-26	-8%	-5%	3%
COc1ccc(-c2nnc3n2N=C(c2ccc(OC)c(OC)c2)CS3)c(OC)c1	.	.	.	-23%	.
SMILES	KCNH2 3.1 inh	hERG WT inh	mIDH1 inhibitor	Apoferritin bind	S-ASM inh
CC1(C)CC(=O)c2c(noc2-c2ccccc2)C1	-11	4	5%	10µM*	-1%
COc1ccc(CCN2CCCC(CN(C)Cc3cccc(OC)c3)C2)cc1 (centres undefined)	-74*	-25	9%	-5%	0%
COc1cc(C(=O)Nc2ccc3c(c2)Cc2ccccc2-3)cc(OC)c1OC	-91*	-25	5%	5%	-2%
COc1cc(/C=N/NC(=O)CN2CCCCC2)ccc1OCc1ccc(Br)cc1	-90*	27	-1%	-5%	-12%
COc1cc(NC(=O)C2CCN(C(=O)c3sc4nc[nH]c(=O)c4c3C)CC2)cc(OC)c1OC	.	.	-10%	-16%	.
Cc1cc(C)c2nc(N3C(=O)C(O)=C(C(=O)c4ccco4)C3c3ccc(O)cc3)sc2c1 (centres undefined)	25	22	46µM*	.	6%
Cc1cccc(NC(=O)c2sc(NC(=O)c3ccco3)c(C#N)c2C)c1C	-83*	7	9%	-8%	1%
COC(=O)c1c(-c2cccs2)csc1NC(=O)COc1ccc(C(C)C)cc1	.	.	.	-6%	.
Cc1ccc(C(=O)N/C(=C\c2cccs2)C(=O)NCCCn2ccnc2)cc1C	?	-75*	3%	-8%	-1%
CCCC(C)C(=O)Nc1ccc2c(c1)OCCO2 (centres undefined)	5	0	7%	-10%	2%
O=[N+]([O-])c1ccc(NN=Cc2cccc(O)c2)nc1	2	-3	1%	.	-2%
CC1=C(C(N)=O)C(c2ccccn2)n2nc(-c3ccccc3Cl)nc2N1 (centres undefined)	-170*	-146*	-9%	9%	8%
Cc1cccc(CNC(=O)c2ccc3nc(-c4ccccc4)c(-c4ccccc4)nc3c2)c1	.	.	4%	-4%	.
Cc1cc(Br)ccc1OCCCCN1CCCCC1	-89*	-30	2%	-7%	0%
COc1ccc(/C=N/NC(=O)c2ccc(F)cc2)cc1CN1CCc2cc(OC)c(OC)cc2C1C (centres undefined)	-88*	-91*	-5%	-4%	-5%
CN(C1CCCCC1)S(=O)(=O)c1cccc(C(=O)OCC(=O)NC2CCCc3ccccc32)c1 (centres undefined)	-92*	53	-4%	0%	-1%
Cc1ccc(S(=O)(=O)NCc2cccnc2)c(C)c1	-71*	-13	6%	-3%	-1%
COC(=O)C1=C(C)N(c2ccccc2)/C(=C/c2ccco2)C1=O	-73*	-3	10%	3%	-3%
Cc1cccc(NC(=O)CSc2nc(-c3cccs3)cc(C(F)(F)F)c2C#N)c1C	.	.	-16%	26%	.
COc1cccc(-c2sc3ccccc3c2-c2ccc(OCCN3CCCCC3)cc2)c1	-76*	6	5%	.	?
CC(C)c1ccc2oc(-c3ccc(Cl)c(NC(=O)c4cccs4)c3)nc2c1	.	.	-10%	-3%	.
C#CCNC(=O)c1ccc(OCc2ccccc2)cc1Cl	0	1	6%	?	-2%
CCCCn1nnnc1SCC(=O)NC1CCCCC1	-8	-123*	5%	-4%	7%
CCOC(=O)C1(CCOc2ccccc2)CCN(Cc2ccc(-n3cccn3)cc2)CC1	-108*	-130*	7%	-5%	-7%

Compound activity from PubChem.
